Compound activity: PubChem, National Center for Advancing Translational Sciences (NCATS)
CBFb RUNX1 block = inhibitors of human CBF-beta and RUNX1 interaction | AlphaScreen CBFb-His/RUNX1-biotin binding, biochemical | AID 1477 | 230,000 tested, under 10 active | Potency, µM (highest dose often 59.8 µM), without a hit: at the top dose activity, negative = inhibition, hits mostly inhibitors | Q01196+Q13951; also: % of control where 0% means no effect
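Room-temperature protein-protein interaction test with 30 nM each of His-tagged CBF-beta and biotinylated RUNX1, 15 min with compound, then 90 min with nickel plus streptavidin beads. Signal read in AlphaScreen mode.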
VP16 counter = inhibits Gal4-VP16 luciferase reporter, ROR gamma counter-screen. Drosophila S2 Gal4-VP16 UAS-luciferase, luminescence, 20 h. Potency, µM (doses to about 53.6 µM), for inactives: at the highest dose activity, negative = inhibition, most hits filed as inhibitors. 3.5% of 310,000 active;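 also: Gal4-VP16 expression switched on by copper sulfate through the metallothionein promoter; potency is read from the fitted curve at half-maximal effect; % is scaled to controls: 0 for no effect and ±100 for the full control effect; nearly all actives have a fitted effect of over 50% in size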
Six1-Eya2 blk = blocks human Six1 binding to Eya2. Q15475+O00167. AlphaScreen GST-Six1/His-Eya2 binding, biochemical; hits give low values. activity change, % (test concentration not listed). 0.56% of 360,000 active; in the data active = activity change below about -65%; inconclusive = mostly about -30% to -63%; also: % is scaled to controls: 0 for no effect and ±100 for the full control effect
Target sequence (O00167 whole entry, looked up): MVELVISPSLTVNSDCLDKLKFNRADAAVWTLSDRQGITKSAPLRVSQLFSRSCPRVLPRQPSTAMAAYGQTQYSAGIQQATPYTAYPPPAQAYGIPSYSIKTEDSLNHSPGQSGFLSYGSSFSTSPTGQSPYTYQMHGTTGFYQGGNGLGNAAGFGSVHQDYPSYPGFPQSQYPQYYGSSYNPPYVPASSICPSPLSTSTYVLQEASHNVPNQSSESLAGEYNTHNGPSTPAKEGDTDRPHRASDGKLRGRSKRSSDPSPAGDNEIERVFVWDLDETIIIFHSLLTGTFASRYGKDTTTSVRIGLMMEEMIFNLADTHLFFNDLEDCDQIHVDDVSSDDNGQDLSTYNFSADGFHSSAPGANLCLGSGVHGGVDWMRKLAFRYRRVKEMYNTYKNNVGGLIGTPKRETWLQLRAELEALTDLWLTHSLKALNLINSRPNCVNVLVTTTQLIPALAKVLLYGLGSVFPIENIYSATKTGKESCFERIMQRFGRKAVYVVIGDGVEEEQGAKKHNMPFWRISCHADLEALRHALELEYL
Target sequence (Q15475 whole entry, looked up): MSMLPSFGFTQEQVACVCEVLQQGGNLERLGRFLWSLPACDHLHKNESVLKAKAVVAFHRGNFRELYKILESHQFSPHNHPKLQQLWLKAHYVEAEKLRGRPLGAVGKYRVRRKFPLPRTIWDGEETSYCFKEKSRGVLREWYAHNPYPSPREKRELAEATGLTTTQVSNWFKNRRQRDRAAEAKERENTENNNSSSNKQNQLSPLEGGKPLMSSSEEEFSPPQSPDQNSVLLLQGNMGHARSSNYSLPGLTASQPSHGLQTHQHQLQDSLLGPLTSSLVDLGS
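Six1/Eya2 binding was read as AlphaScreen signal after compounds were pinned into GST-Six1 plus His-tagged Eya2 (5X stock 250/500 nM) in pH 8.0 Tris/NaCl/TCEP buffer, beads added, then incubated 1 h, 37 C, dark.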
MBNL1 CUG block = inhibitors of human MBNL1 binding to CUG repeat RNA | Q9NR56 | TR-FRET MBNL1-His/biotin-(CUG)12 binding, 665/545 ratio | Potency, µM (doses to about 57.5 µM), for inactives: top-dose activity change, negative = inhibition, most hits filed as inhibitors | 0.036% of 280,000 active | AID 2675; active = well fitted inhibition curve with a large enough effect in the signal ratio, with a control signal flat, not every such curve was filed as active; inconclusive = small, poorly fitted or top-dose-only effect, or effect the other way, or a change in a side signal; inactive = no such curve, though single readings can be large or run the other way; the % refers to the signal ratio; also: potency is read from the fitted curve at half-maximal effect; % is scaled to controls: 0 for no effect and ±100 for the full control effect
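TR-FRET readout: Ex 340 nm, 665/545 nm emission ratio, normalized to buffer-only (basal) and MBNL1-(CUG)12 controls. Complex of MBNL1-His with Biotin-(CUG)12, compounds 92 nM–58 uM, incubated 60 min at room temperature.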
RORgamma inh = inhibitors of mouse ROR gamma transcriptional activity; Potency, µM (doses to about 53.6 µM), for inactives: at the highest dose activity change, negative = inhibition, hits mostly inhibitors; 5.4% of 310,000 active; Drosophila S2 Gal4-RORgamma UAS-luciferase reporter, 20 h; P51450; also: potency is read from the fitted curve at half-maximal effect; % is scaled to controls: 0 for no effect and ±100 for the full control effect; nearly all actives have a fitted effect of over 60% in size
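Drosophila S2 cells stably expressing Gal4-DBD/mouse RORγ fusion under metallothionein promoter plus UAS-luciferase; compound 1 h, then 700 uM CuSO4 induction for 20 h at ambient temperature; inhibition read as reduced luminescence.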
CtBP-E1A inh = blocks the CtBP interaction with E1A; AlphaScreen GST-E1A/His-CtBP binding, 1536-well; hits give low values; activity change, % (no concentration beside the values); 0.49% of 340,000 active; in the data active = activity change below about -65%; inconclusive = mostly about -30% to -63%; also: % is scaled to controls: 0 for no effect and ±100 for the full control effect
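Homogeneous bead-based format: GST-tagged E1A captured on glutathione donor beads, His-tagged CtBP on nickel acceptor beads; compounds precede bead addition by 2 h at 37 °C.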
An asterisk follows results filed as active; [ ] = dose if it differs, or a comment. Hits are enriched below; roughly 5.5% of the tested compounds scored in any of these assays. Unless noted, calls follow the shape of the dose curve; as a rule, active = well fitted curve in the direction sought with a large enough effect; inconclusive = small, poorly fitted or top-dose-only effect, or another doubt; inactive = no such curve, though single readings can be large; an effect the other way counts as inactive or inconclusive.

`CC(=O)Nc1ccc2c(c1)nc(C)n2-c1ccccc1` gave VP16 counter 30%, Six1-Eya2 blk -1, MBNL1 CUG block -9% and RORgamma inh 66%.
Screening COc1ccc(-c2nc(-c3ccc(O)cc3O)cs2)cc1OC returned CBFb RUNX1 block -17%, VP16 counter inconclusive, Six1-Eya2 blk -26, MBNL1 CUG block inconclusive, RORgamma inh -44% and CtBP-E1A inh -24.
For COc1ccc(-n2nc3cc(C)c(N)cc3n2)cc1Cl the results were VP16 counter 17%, Six1-Eya2 blk 5, MBNL1 CUG block 12% and RORgamma inh -6%.
For CCN(CC(=O)Nc1c(F)cccc1F)C(=O)c1cccc(S(=O)(=O)N2CCCc3ccccc32)c1 the results were Six1-Eya2 blk -1 and CtBP-E1A inh -22.
COc1ccccc1N1CN(Cc2ccccc2)CNC1=S was read as CBFb RUNX1 block inconclusive, VP16 counter inconclusive, Six1-Eya2 blk 12, RORgamma inh 2µM* and CtBP-E1A inh -4.
For C=CCn1c(-c2cc3cccc(OC)c3o2)n[nH]c1=S the results were CBFb RUNX1 block 6%, VP16 counter inconclusive, Six1-Eya2 blk -11, MBNL1 CUG block 16%, RORgamma inh 3.5µM* and CtBP-E1A inh 1.
Screening O=C(NP(=O)(N1CCCC1)N1CCCC1)C1=C(N2CCOCC2)/C(=C/c2cccc([N+](=O)[O-])c2)CC1 returned CBFb RUNX1 block -7%, VP16 counter 4%, Six1-Eya2 blk -8, MBNL1 CUG block 20%, RORgamma inh -77% and CtBP-E1A inh -10.
`O=C(Nc1ccc(Cl)c(Cl)c1)Nc1ccc(Br)cc1F` gave CBFb RUNX1 block 1%, VP16 counter 13µM*, Six1-Eya2 blk 11, MBNL1 CUG block -3%, RORgamma inh inconclusive and CtBP-E1A inh 16.
For CC(=O)Oc1ccc(N2C(=O)C3C(C2=O)C2(C)C=CC3(C)O2)cc1 (stereo unspecified) the results were CBFb RUNX1 block -4%, VP16 counter 4.5µM*, MBNL1 CUG block -16% and RORgamma inh 4µM*.
`O=c1[nH]c2ccc(Cl)cc2c(-c2ccccc2)c1[N+](=O)[O-]` gave VP16 counter -9%, Six1-Eya2 blk -8, MBNL1 CUG block -1%, RORgamma inh 1.3µM* and CtBP-E1A inh 3.
`COc1ccc(NC(=S)NCCSc2ccc(C)cc2)c(OC)c1` gave Six1-Eya2 blk inconclusive and CtBP-E1A inh -16.
`Cc1occc1C(=O)NNC(=S)Nc1ccccc1` gave CBFb RUNX1 block 8%, VP16 counter 10%, Six1-Eya2 blk 1, MBNL1 CUG block 0%, RORgamma inh 14µM* and CtBP-E1A inh -1.
COc1ccc(OC)c(NC(=O)Cn2c(=O)n(CC3CCCO3)c(=O)c3cc(OC)c(OC)cc32)c1 (stereo unspecified) was read as VP16 counter -3%, Six1-Eya2 blk 6, MBNL1 CUG block 7%, RORgamma inh -28% and CtBP-E1A inh -12.
c1cnc2c(c1)ccc1cccnc12 was read as CBFb RUNX1 block 9%, VP16 counter inconclusive, Six1-Eya2 blk -90*, MBNL1 CUG block 3%, RORgamma inh inconclusive and CtBP-E1A inh -76*.
Cc1ccc(O)c(C(=O)CC(=O)c2ccc(C(C)(C)C)cc2)c1 was read as VP16 counter 5µM*, Six1-Eya2 blk -14, MBNL1 CUG block -1%, RORgamma inh 5.6µM* and CtBP-E1A inh 2.
Screening O=C(CCCN1C(=O)/C(=C/c2cccc(Br)c2)SC1=S)Nc1ccccn1 returned CBFb RUNX1 block -8%, VP16 counter -2%[0.365 µM], Six1-Eya2 blk -5, MBNL1 CUG block -7%, RORgamma inh inconclusive and CtBP-E1A inh -3.
For COc1cc(OC)c(OC)cc1/C=N/NC(=S)NCCN1CCOCC1 the results were CBFb RUNX1 block 7%, VP16 counter 7.1µM*, Six1-Eya2 blk 0, MBNL1 CUG block 5%, RORgamma inh 4µM* and CtBP-E1A inh -20.
CC(C)C[C@@H]1COc2cc(N3CCC[C@H]3CO)ccc2S(=O)(=O)N1 was read as Six1-Eya2 blk 1 and CtBP-E1A inh 0.
`C(=C1/CCCC2=C1Nc1ncnn1C2c1ccccc1)/c1ccccc1` (stereo unspecified) gave CBFb RUNX1 block -4%, VP16 counter 4µM*, MBNL1 CUG block inconclusive and RORgamma inh 2.8µM*.
Screening O=C(N/N=C/c1cn(-c2ccccc2)nc1-c1ccc(F)cc1)c1ccc(Br)o1 returned CBFb RUNX1 block -1%, VP16 counter 2.5µM*, Six1-Eya2 blk -16, MBNL1 CUG block 7%, RORgamma inh 1.8µM* and CtBP-E1A inh -1.
COc1ccc2[nH]c3c(C)c4ccncc4c(C)c3c2c1 was read as CBFb RUNX1 block -14%, VP16 counter 4.5µM*, Six1-Eya2 blk inconclusive, MBNL1 CUG block inconclusive, RORgamma inh 3.2µM* and CtBP-E1A inh inconclusive.
`COCCNC(=S)Nc1cc(OC)c(NC(=O)c2ccco2)cc1OC` gave CBFb RUNX1 block 1%, VP16 counter -4%, Six1-Eya2 blk -15, MBNL1 CUG block -7%, RORgamma inh -31% and CtBP-E1A inh -4.
Screening COC(=O)c1sccc1NC(=O)Nc1ccc(OC)cc1 returned VP16 counter inconclusive, Six1-Eya2 blk 0, MBNL1 CUG block -2%, RORgamma inh -6% and CtBP-E1A inh 2.
Screening COc1ccccc1-n1ccnc(SCC(=O)NCCc2ccccc2)c1=O returned Six1-Eya2 blk 0 and CtBP-E1A inh 6.
`O=C(N/N=C/c1ccncc1)c1ccccn1` gave VP16 counter -3%, Six1-Eya2 blk -10, MBNL1 CUG block inconclusive, RORgamma inh 24% and CtBP-E1A inh -14.
Screening CCn1c(Cc2c(C)[nH]c3ccccc23)n[nH]c1=S returned CBFb RUNX1 block -2%, VP16 counter -2%, Six1-Eya2 blk 0, MBNL1 CUG block -5%, RORgamma inh -35% and CtBP-E1A inh -1.
Screening O=c1ccsc2ccccc12 returned Six1-Eya2 blk 8 and CtBP-E1A inh -16.
